Assay [1] is described as follows: CCTE_Padilla_ZF_144hpf_TERATOSCORE: (Legacy) CCTE's 144 Hour Post-fertilization zebrafish Assay Teratoscore, Padilla Lab (AID 2283679; active = hit-call score of the fitted dose curve at least 0.9, where 1 is the maximum; inactive = score below 0.9;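 for AC50: zebrafish embryos with chorions exposed by immersion from 6-8 hpf to 5 dpf with daily renewal; teratogenicity score from eye scoring of death hatching and malformations at 144 hpf; higher score means more developmental defects relative to DMSO baseline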). Put shortly:
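Larvae scored by eye at 144 hpf for death, hatching and malformations after a day in clean Hanks'. Before that, daily-renewed exposure at 80 uM (0.4% DMSO, 26C) from roughly 6-8 hpf through 5 dpf, 4 embryos per chemical.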

Read-out in assay [2]: Glyceraldehyde-3-phosphate dehydrogenase (Homo sapiens) (UniProt P04406)
The experiment in a line: CLD_GAPDH_6hr: CellzDirect (CLD) Gene Expression Assay for Baseline Control (Glyceraldehyde 3-phosphate dehydrogenase) at 6 hours (AID 2283681).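 Note: active means increased signal relative to DMSO vehicle.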 Put shortly: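 GAPDH baseline-control readout from qNPA (S1 nuclease digestion, probe hybridization, chemiluminescence) in lysates of cultured human hepatocytes harvested 6 h post-dosing. Chemicals tested at multiple concentrations versus 0.2% DMSO vehicle; microscopy-based cytotoxicity flagged yes/no.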

Read-out in assay [3]: xenobiotic metabolism (CYP1A2), CYP1A2 (gene 1544)
The experiment in a line: CLD_CYP1A2_24hr: CellzDirect (CLD) Gene Expression Assay for xenobiotic metabolism (CYP1A2) at 24 hours (AID 2283683). In outline:
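CYP1A2 mRNA induction measured by quantitative nuclease protection (chemiluminescent) in human primary hepatocytes 24 h after multi-concentration chemical dosing with daily fresh solutions. DMSO (0.2%) baseline; positive-direction fitting; morphology-based cytotoxicity noted.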

Read-out in assay [4]: Cytochrome P450 2B6 (Homo sapiens) (UniProt P20813)
The experiment in a line: CLD_CYP2B6_24hr: CellzDirect (CLD) Gene Expression Assay for xenobiotic metabolism (CYP2B6) at 24 hours (AID 2283686). In outline: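 qNPA chemiluminescent measurement of mRNA at 24 hours in human primary hepatocyte cultures from two donor preparations, with daily fresh dosing and 0.2% DMSO vehicle as baseline. Morphology-based cytotoxicity flagged yes/no.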

Read-out in assay [5]: Cytochrome P450 2C19 (Homo sapiens) (UniProt P33261)
Briefly: CLD_CYP2C19_24hr: CellzDirect (CLD) Gene Expression Assay for xenobiotic metabolism (CYP2C19) at 24 hours (AID 2283687).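 Note: activity means mRNA induction above DMSO vehicle baseline.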 Put shortly:
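CYP2C19 mRNA was quantified by qNPA chemiluminescence after 24 h of daily dosing of cultured human primary hepatocytes from two donors; vehicle was 0.2% DMSO, and increases over DMSO baseline were fitted.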

Read-out in assay [6]: alkyl and aryl transferase (GSTA2), GSTA2 (gene 2939)
The experiment in a line: CLD_GSTA2_24hr: CellzDirect (CLD) Gene Expression Assay for alkyl and aryl transferase (GSTA2) at 24 hours (AID 2283693). Put shortly:
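GSTA2 transcript levels were quantified by quantitative nuclease protection assay in primary human hepatocytes 24 h after daily dosing with fresh solutions at multiple concentrations; 0.2% DMSO vehicle as baseline, cytotoxicity flagged morphologically.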

Read-out in assay [7]: Cytochrome P450 2B6 (Homo sapiens) (UniProt P20813)
The experiment in a line: CLD_CYP2B6_48hr: CellzDirect (CLD) Gene Expression Assay for xenobiotic metabolism (CYP2B6) at 48 hours (AID 2283699).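 Note: actives raise transcript level above DMSO so potency reflects induction.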 Put shortly:
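CYP2B6 transcript induction, read by quantitative nuclease protection (S1 digestion, chemiluminescent detection) 48 h after dosing, is fitted upward against 0.2% DMSO. Cultured human liver primary cells, two donor preparations, received fresh chemical daily over multiple concentrations.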

Read-out in assay [8]: Cytochrome P450 2C19 (Homo sapiens) (UniProt P33261)
Briefly: CLD_CYP2C19_48hr: CellzDirect (CLD) Gene Expression Assay for xenobiotic metabolism (CYP2C19) at 48 hours (AID 2283700).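 Note: fitted upward so actives raise CYP2C19 mRNA above the 0.2% DMSO vehicle.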 In outline:
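CYP2C19 mRNA induction read by chemiluminescent quantitative nuclease protection assay after 48 h, with fresh compound added daily for two days to cultured human liver hepatocytes. Activity fitted upward against 0.2% DMSO vehicle.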

Read-out in assay [9]: Cytochrome P450 3A4 (Homo sapiens) (UniProt P08684)
The experiment in a line: CLD_CYP3A4_6hr: CellzDirect (CLD) Gene Expression Assay for xenobiotic metabolism (CYP3A4) at 6 hours (AID 2283680). Put shortly:
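CYP3A4 mRNA induction, 6 h after dosing of cultured primary human hepatocytes from two donors, read by quantitative nuclease protection (qNPA, chemiluminescence). Vehicle 0.2% DMSO as baseline; morphology-based cytotoxicity annotated yes/no.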

Read-out in assay [10]: HMG-CoA synthase (HMGCS2), HMGCS2 (gene 3158)
Briefly: CLD_HMGCS2_6hr: CellzDirect (CLD) Gene Expression Assay for HMG-CoA synthase (HMGCS2) at 6 hours (AID 2283682).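 Note: actives raise HMGCS2 transcript above the 0.2% DMSO vehicle baseline.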 Put shortly:
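HMGCS2 transcript induction read by quantitative nuclease protection with chemiluminescence, 6 h after dosing of primary human hepatocytes. Baseline was 0.2% DMSO vehicle; phase-contrast morphology gave a yes/no cytotoxicity annotation.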

Read-out in assay [11]: sulfotransferase (SULT2A), SULT2A1 (gene 6822)
Briefly: CLD_SULT2A_24hr: CellzDirect (CLD) Gene Expression Assay for sulfotransferase (SULT2A) at 24 hours (AID 2283694). In outline: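 mRNA is measured by qNPA: probe hybridisation, S1 nuclease digestion, chemiluminescence, in lysates from human primary hepatocytes harvested 24 h after daily dosing. Vehicle was 0.2% DMSO. Phase-contrast microscopy flagged cytotoxicity (yes/no).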

Read-out in assay [12]: ABC Transporter (ABCB1), ABCB1 (gene 5243)
Briefly: CLD_ABCB1_48hr: CellzDirect (CLD) Gene Expression Assay for ABC Transporter (ABCB1) at 48 hours (AID 2283695). In outline:
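ABCB1 mRNA was measured by quantitative nuclease protection assay (chemiluminescence) 48 h after dosing. Human hepatocyte cultures from two separate donors received fresh dosing solutions daily for two days, with 0.2% DMSO as vehicle. Positive-direction fit against DMSO.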

Read-out in assay [13]: ABC Transporter (ABCB1), ABCB1 (gene 5243)
The experiment in a line: CLD_ABCB1_24hr: CellzDirect (CLD) Gene Expression Assay for ABC Transporter (ABCB1) at 24 hours (AID 2283684). Put shortly: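 ABCB1 mRNA induction versus 0.2% DMSO vehicle was read by qNPA chemiluminescence at 24 h. Cultured human hepatocytes from two donor preparations received daily fresh dosing, and phase-contrast cytotoxicity calls were annotated alongside the data.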

Read-out in assay [14]: Cytochrome P450 3A4 (Homo sapiens) (UniProt P08684)
Briefly: CLD_CYP3A4_24hr: CellzDirect (CLD) Gene Expression Assay for xenobiotic metabolism (CYP3A4) at 24 hours (AID 2283689). In outline:
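CYP3A4 mRNA induction read by quantitative nuclease protection (chemiluminescence) 24 hr after dosing. Cultured human hepatocytes (two donor preparations) treated daily, vehicle 0.2% DMSO; phase-contrast morphology annotates cytotoxicity.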

Read-out in assay [15]: glucuronosyltransferase (UGT1A1), UGT1A1 (gene 54658)
Briefly: CLD_UGT1A1_24hr: CellzDirect (CLD) Gene Expression Assay for glucuronosyltransferase (UGT1A1) at 24 hours (AID 2283696). Put shortly: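 UGT1A1 transcript induction was measured by quantitative nuclease protection assay (chemiluminescence) in human hepatocyte cultures 24 h after daily fresh dosing, with 0.2% DMSO as vehicle and baseline.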

Read-out in assay [16]: Cytochrome P450 2B6 (Homo sapiens) (UniProt P20813)
The experiment in a line: CLD_CYP2B6_6hr: CellzDirect (CLD) Gene Expression Assay for xenobiotic metabolism (CYP2B6) at 6 hours (AID 2283677).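 Note: actives raise CYP2B6 transcript above DMSO baseline so AC50 marks an inducer.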 In outline:
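CYP2B6 transcript levels, read by chemiluminescent qNPA, were fitted for increase versus DMSO baseline; cultured human liver hepatocytes from two donor preparations were harvested 6 h after exposure to test chemicals at multiple concentrations.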

Read-out in assay [17]: Cytochrome P450 3A4 (Homo sapiens) (UniProt P08684)
The experiment in a line: CLD_CYP3A4_48hr: CellzDirect (CLD) Gene Expression Assay for xenobiotic metabolism (CYP3A4) at 48 hours (AID 2283698). Put shortly:
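CYP3A4 induction read by qNPA chemiluminescence after 48 h, with fresh dosing solutions on consecutive days, in cultured human hepatocytes (two donors). Vehicle 0.2% DMSO as baseline; microscopy-based cytotoxicity annotated yes/no alongside data.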

Assay [18] is described as follows: CLD_ACTIN_6hr: CellzDirect (CLD) Gene Expression Assay for Baseline Control (Actin) at 6 hours (AID 2283676).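 Note: active means increased actin mRNA relative to DMSO vehicle.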 In outline:
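Baseline actin transcript level measured by qNPA (S1 nuclease protection, chemiluminescence) in human hepatocyte cultures 6 h after chemical exposure; 0.2% DMSO vehicle as reference, cytotoxicity noted from morphology.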

Read-out in assay [19]: Glyceraldehyde-3-phosphate dehydrogenase (Homo sapiens) (UniProt P04406)
Briefly: CLD_GAPDH_24hr: CellzDirect (CLD) Gene Expression Assay for Baseline Control (Glyceraldehyde 3-phosphate dehydrogenase) at 24 hours (AID 2283692). Put shortly: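 GAPDH baseline-control readout: qNPA chemiluminescent mRNA signal in human primary hepatocytes harvested 24 h after daily dosing, normalised to 0.2% DMSO with positive fitting direction; cytotoxicity annotated by phase-contrast morphology.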

Inconclusive results are not listed. Active and inactive are the calls of the source. Rule for the calls, unless noted: active = hit-call score of the fitted dose curve at least 0.9, where 1 is the maximum; inconclusive = response in the unintended direction; inactive = score below 0.9.

Broadly, the AC50 is the midpoint of the concentration-response curve, whichever way the signal moves.

Sequence of Glyceraldehyde-3-phosphate dehydrogenase (Homo sapiens) (P04406 whole entry, looked up): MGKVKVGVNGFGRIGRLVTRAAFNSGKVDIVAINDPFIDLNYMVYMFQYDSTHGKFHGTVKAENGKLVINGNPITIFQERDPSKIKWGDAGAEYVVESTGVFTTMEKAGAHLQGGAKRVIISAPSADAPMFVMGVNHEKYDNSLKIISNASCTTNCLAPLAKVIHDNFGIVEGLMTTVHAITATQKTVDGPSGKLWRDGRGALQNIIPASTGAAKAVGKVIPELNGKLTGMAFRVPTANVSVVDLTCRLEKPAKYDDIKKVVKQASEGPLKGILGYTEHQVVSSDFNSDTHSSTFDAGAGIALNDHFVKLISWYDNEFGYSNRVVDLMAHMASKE
Sequence of Cytochrome P450 3A4 (Homo sapiens) (P08684 whole entry, looked up): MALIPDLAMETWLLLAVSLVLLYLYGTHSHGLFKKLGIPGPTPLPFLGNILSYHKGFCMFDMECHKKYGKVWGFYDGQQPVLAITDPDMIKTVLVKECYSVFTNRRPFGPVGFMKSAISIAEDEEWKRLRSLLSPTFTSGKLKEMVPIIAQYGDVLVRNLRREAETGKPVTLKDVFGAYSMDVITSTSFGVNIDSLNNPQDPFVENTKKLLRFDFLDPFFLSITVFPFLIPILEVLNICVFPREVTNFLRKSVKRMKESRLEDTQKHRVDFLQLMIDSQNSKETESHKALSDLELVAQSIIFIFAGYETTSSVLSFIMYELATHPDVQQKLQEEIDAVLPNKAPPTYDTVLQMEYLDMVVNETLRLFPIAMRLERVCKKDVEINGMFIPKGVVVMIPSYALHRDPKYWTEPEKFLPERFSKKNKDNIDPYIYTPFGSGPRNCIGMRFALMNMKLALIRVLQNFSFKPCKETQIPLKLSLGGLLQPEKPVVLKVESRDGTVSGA
Sequence of Cytochrome P450 2C19 (Homo sapiens) (P33261 whole entry, looked up): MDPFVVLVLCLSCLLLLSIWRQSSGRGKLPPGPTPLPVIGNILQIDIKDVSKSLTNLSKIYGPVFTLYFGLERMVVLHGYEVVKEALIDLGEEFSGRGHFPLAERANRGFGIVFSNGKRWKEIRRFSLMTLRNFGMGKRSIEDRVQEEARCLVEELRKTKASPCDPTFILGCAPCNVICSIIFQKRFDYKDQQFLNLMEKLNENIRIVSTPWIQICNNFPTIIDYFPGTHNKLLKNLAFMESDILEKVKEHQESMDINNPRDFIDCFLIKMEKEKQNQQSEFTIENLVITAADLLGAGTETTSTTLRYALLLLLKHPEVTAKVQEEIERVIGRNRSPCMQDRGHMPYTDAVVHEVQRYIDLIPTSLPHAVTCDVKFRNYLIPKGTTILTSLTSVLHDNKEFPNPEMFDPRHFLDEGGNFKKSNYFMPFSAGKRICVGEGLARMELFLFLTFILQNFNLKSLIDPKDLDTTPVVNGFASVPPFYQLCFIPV

For the compound `CC(C1CC1)C(O)(Cn1cncn1)c1ccc(Cl)cc1` (stereo not given), the AC50 was 57.6 µM (active) in assay [1], 4.89 µM (active) in assay [3], 4.02 µM (active) in [4] and 2.42 µM (active) in assay [7]. For the same compound, the compound was called inactive in assay [2], in assay [5], in assay [6] and in assay [8].
For the compound `CC1(C(=O)Nc2ccc(O)c(Cl)c2Cl)CCCCC1`, the AC50 in assay [1] is 10.1 µM (active). The compound was called inactive in assay [9], in assay [2], in assay [10], in [4], in assay [5] and in assay [11]. The call in assay [12] and in assay [8] was inactive.
As to `CCCSP(=O)(OCC)SCCC`, the compound was called inactive in [1], in assay [9], in [2], in assay [10], in assay [13] and in assay [14]. Also, the outcome in assay [6], in assay [11] and in assay [15] was inactive. The AC50 in assay [3] was 4.21 µM (active); in [4], 2.84 µM (active).
Turning to `CCOP(=S)(OCC)Oc1ccc([N+](=O)[O-])cc1`, the half-maximal activity concentration (AC50) in assay [16] was 2.58 µM (active); in [1], 6.3 µM (active); in assay [9] it was 2.2 µM (active); in [3], 4.89 µM (active); in assay [17] it was 2.92 µM (active); in [7], 1.13 µM (active). Besides, the compound was called inactive in assay [10], in assay [13] and in assay [15].
Consider `O=C(O)c1cc(Oc2ccc(C(F)(F)F)cc2Cl)ccc1[N+](=O)[O-]`, for which the outcome in assay [18], in assay [1], in assay [3], in assay [13], in assay [19] and in assay [12] was inactive. For the same compound, the compound was classed as inactive in assay [8]. In assay [10], the AC50 was 0.00569 µM (active).
For the compound `CCc1cccc(CC)c1N(COC)C(=O)CCl`, the half-maximal activity concentration (AC50) in assay [16] was 2.58 µM (active); in [1], 35.4 µM (active); in assay [9], 1.93 µM (active). The result in assay [2], in assay [3], in assay [19], in assay [6], in assay [12] and in [15] was inactive.
For the compound `CC1=NNC(=O)N(/N=C/c2cccnc2)C1`, the compound was called inactive in assay [18], in assay [2], in [10], in [4], in [14] and in assay [19]. Besides, the outcome in assay [6], in assay [12] and in assay [8] was inactive. The AC50 was 46.4 µM (active) in assay [1] and 5.59 µM (active) in assay [3].
